# Assay results reported in PubChem BioAssay AID743167 (National Center for Advancing Translational Sciences (NCATS), 2013).
# Several values for one entry are separate records, joined by “and”; a condition that tells them apart may be missing. Equal values may be shown once. Records with an inconclusive call do not appear. Activity calls are given as the source filed them. The call rests on the fitted dose curve; in most records, active means well fitted activation curve with a large enough effect; inconclusive means small, poorly fitted or top-dose-only effect; inactive means flat fitted curve, though single readings scatter.
# Assay: Extended Characterization of HPGD Inhibitors: PGE2 Assay in A549 Cells
# Details: PGE2 HTRF level, 16 h
# Source text: The central role of HPGD is to inactivate prostaglandins such as prostaglandin E2 (PGE2) or prostaglandin D2 (PGD2). These prostaglandins are involved in a number of processes, including inflammation, differentiation, and cellular signaling, which makes HPGD an important target for pharmacological intervention. A number of prostaglandins of particular biological interest have been identified as substrates of HPGD. […] Over-production of PGE2 has been reported to promote tumor-associated neovascularization, cell proliferation, and tumor growth. […] In this orthogonal assay, we set out to measure if compounds were able to increase PGE2 production NIH Chemical Genomics Center [NCGC] NIH Molecular Libraries Probe Centers Network [MLPCN] MLPCN Grant: MH084681 Assay Submitter (PI): Structural Genomics Consortium
# A549 cells, LNCaP cells or media were dispensed in 384-well plates (ProxiPlate-384 Plus, PerkinElmer, Shelton, CT) at 5,000 cells/9.9 uL/well using a CappAero384 multichannel pipette (Odense, Denmark). Separately on the plate, 10 uL of PGE2 calibration standards at a starting assay concentration of 5,000 pg/mL (1:2 dilution, 12-points, n = 1, prepared in media, Cisbio, Bedford, MA) were dispensed. Compounds (100 nL, final concentration range from 41.9 nM to 100 uM) were transferred using an ATS Acoustic Liquid Dispenser (EDC Biosystems, Fremont, CA). After being mixed using an automated liquid handler (CyBio, Jena, Germany), samples were incubated (37 deg C, 5% CO2, under a humidified atmosphere) for 16 hours. PGE2 labeled conjugates were added to each well, first 5 uL of PGE2-d2, followed by 5 uL of anti-PGE2-cryptate, centrifuged (1,500 rpm, 15 sec) and incubated (RT, protected from light) for 5 hours. Time-resolved fluorescence intensity (320 nm excitation, 615 and 665 nm emission) was measured using an Envision plate reader (PerkinElmer). Data was expressed as the ratio of 665 nm/615 nm emissions. Concentration (pg/mL) of samples were calculated from a 4-parameter logistic calibration curves of the PGE2 standards.
row,SMILES,Potency
1,Cc1cc(-c2nnc3n2CCCCC3)c(C)n1-c1ccccc1,372 nM (active) and 2.64 µM (active)
